From PubChem BioAssay (Tox21)
Where “and” joins values, the source holds several entries; their conditions need not be identical. Equal entries are not always repeated. Results filed as inconclusive are left out. Calls of active or inactive are those of the source. Unless noted, the call rests on the fitted dose curve; in most records, active means well fitted curve in the direction sought with a large enough effect in the repeat runs; inconclusive means weak or mixed curves; inactive means no such curve, though single readings can be large; an effect the other way counts as inactive or inconclusive.

Experiments:
[1] = biological target: Acetylcholinesterase (Homo sapiens) (UniProt P22303); assay: Acetylcholinesterase (AChE) small molecule antagonists: colormetric cell-based qHTS assay (AID 1347395; calls by dose curve; further: nearly all actives have a fitted effect of over 30% in size; further: potency means the concentration at half of the fitted maximal effect)
How it was run: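 Cells (SH-SY5Y, 2,000 per well) are seeded and left overnight at 37 C. Compound is added for 30 min, then DTNB and acetylthiocholine for a further 90 min at 37 C before absorbance-based thiocholine detection.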

[2] = biological target: Acetylcholinesterase (Homo sapiens) (UniProt P22303); assay: Acetylcholinesterase (AChE) small molecule antagonists: enzyme-based qHTS assay (AID 1347397; calls by dose curve; further: nearly all actives have a fitted effect of over 55% in size; further: potency means the concentration at half of the fitted maximal effect); details: Potency: AChE enzyme activity inhibition; outcome: AChE enzyme activity inhibition
How it was run: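 Human recombinant acetylcholinesterase; substrate acetylthiocholine; thiocholine quantified with DTNB (colorimetric). Compound preincubation 30 min RT; reaction 10 min RT.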

[3] = biological target: Acetylcholinesterase (Homo sapiens) (UniProt P22303); assay: Acetylcholinesterase (AChE) small molecule antagonists: fluorescence cell-based qHTS assay (AID 1347398; calls by dose curve; further: nearly all actives have a fitted effect of over 50% in size; further: potency means the concentration at half of the fitted maximal effect); details: Potency: AChE activity; outcome: AChE activity
How it was run: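 Thiocholine generated from acetylthiocholine by SH-SY5Y cell AChE is detected with Thiolite Green (Ex/Em 490/520 nm) after 40 min at room temperature, following 30 min compound pretreatment at 37 C.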

[4] = biological target: Acetylcholinesterase (Homo sapiens) (UniProt P22303); assay: Acetylcholinesterase (AChE) small molecule antagonists: enzyme-based qHTS assay with human liver microsomes (AID 1347399; calls by dose curve; further: nearly all actives have a fitted effect of over 60% in size); details: Potency: qHTS inhibition; outcome: qHTS inhibition
How it was run: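 Recombinant human AChE (50 mU/mL in the enzyme mix) and human liver microsomes (0.25 mg/mL final) were preincubated with compound and NADPH (0.25 mg/mL final) for 30 min at 37 C. Acetylthiocholine/DTNB was then added; thiocholine was read colorimetrically after 10 min at room temperature.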

[5] = biological target: Cytochrome P450 2C9 (Homo sapiens) (UniProt P11712); assay: Cytochrome P450 Family 2 Subfamily C Member 9 (CYP2C9) small molecule antagonists: luciferase reporter qHTS assay (AID 1671198); further: nearly all actives have a fitted effect of over 50% in size; further: potency means the concentration at half of the fitted maximal effect; on activity change, negative = inhibition: series mostly up to about 120 µM
How it was run: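 CYP2C9 activity was measured with a P450-Glo proluciferin substrate. Enzyme–substrate mix was held with compound for 10 min at room temperature, then NADPH regeneration solution was added for 1 h at 37C. Luciferin product was read as luminescence.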

[6] = biological target: Cytochrome P450 1A2 (Homo sapiens) (UniProt P05177); assay: Cytochrome P450 Family 1 Subfamily A Member 2 (CYP1A2) small molecule antagonists: luciferase reporter qHTS assay (AID 1671199); further: nearly all actives have a fitted effect of over 50% in size; further: potency means the concentration at half of the fitted maximal effect; on activity change, negative = inhibition: series mostly up to about 120 µM
How it was run: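 P450-Glo CYP1A2, 1536-well qHTS: enzyme/proluciferin substrate + cpd (DMSO), 10 min RT; NADPH regen, 1 h RT; detection reagent, 20 min; luminescence, RLU.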

[7] = biological target: Voltage-gated inwardly rectifying potassium channel KCNH2 (Homo sapiens) (UniProt Q12809); assay: Human Ether-a-go-go-Related Gene (hERG) channel small molecule antagonists: fluorescence cell-based qHTS assay (AID 1671200);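 further: hERG-expressing U2OS cells given a thallium stimulus after FluxOR II dye loading; series mostly up to about 77 µM; nearly all actives have a fitted effect of over 50% in size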
How it was run: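 Fluorescence at 540 nm emission (480 nm excitation) was recorded kinetically for 2 min at 1-second intervals once the thallium-containing stimulus reached cells previously loaded with FluxOR II dye.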

[8] = biological target: Cytochrome P450 3A4 (Homo sapiens) (UniProt P08684); assay: Cytochrome P450 Family 3 Subfamily A Member 4 (CYP3A4) small molecule antagonists: luciferase reporter qHTS assay (AID 1671201); further: nearly all actives have a fitted effect of over 50% in size; further: potency means the concentration at half of the fitted maximal effect; on activity change, negative = inhibition: series mostly up to about 120 µM
How it was run: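 qHTS, 1536-well. CYP3A4 + proluciferin substrate, cpd 10 min RT → NADPH regen 1 h RT → detection reagent 20 min → luminescence (RLU). Ketoconazole positive control.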

[9] = biological target: Cytochrome P450 2D6 (Homo sapiens) (UniProt P10635); assay: Cytochrome P450 Family 2 Subfamily D Member 6 (CYP2D6) small molecule antagonists: luciferase reporter qHTS assay (AID 1671196); further: nearly all actives have a fitted effect of over 50% in size; further: potency means the concentration at half of the fitted maximal effect; on activity change, negative = inhibition: series mostly up to about 120 µM
How it was run: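 Read-out is luminescence from luciferin formed by CYP2D6 turnover of a proluciferin substrate, recorded as relative luminescence units. Reactions ran 1 h at room temperature after NADPH regeneration solution was added.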

[10] = biological target: Cytochrome P450 2C19 (Homo sapiens) (UniProt P33261); assay: Cytochrome P450 Family 2 Subfamily C Member 19 (CYP2C19) small molecule antagonists: luciferase reporter qHTS assay (AID 1671197); further: nearly all actives have a fitted effect of over 65% in size; further: potency means the concentration at half of the fitted maximal effect; on activity change, negative = inhibition: series mostly up to about 120 µM
How it was run: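 Quantitative high-throughput screen of the Tox21 library using CYP2C19 with proluciferin substrate. Reaction: NADPH regeneration, 37C, 1 h, after 10 min compound preincubation at room temperature. Readout: luminescence.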
On the % scale 0 is the no-effect control and ±100 the full control effect.

Cytochrome P450 3A4 (Homo sapiens), sequence (P08684 whole entry, looked up): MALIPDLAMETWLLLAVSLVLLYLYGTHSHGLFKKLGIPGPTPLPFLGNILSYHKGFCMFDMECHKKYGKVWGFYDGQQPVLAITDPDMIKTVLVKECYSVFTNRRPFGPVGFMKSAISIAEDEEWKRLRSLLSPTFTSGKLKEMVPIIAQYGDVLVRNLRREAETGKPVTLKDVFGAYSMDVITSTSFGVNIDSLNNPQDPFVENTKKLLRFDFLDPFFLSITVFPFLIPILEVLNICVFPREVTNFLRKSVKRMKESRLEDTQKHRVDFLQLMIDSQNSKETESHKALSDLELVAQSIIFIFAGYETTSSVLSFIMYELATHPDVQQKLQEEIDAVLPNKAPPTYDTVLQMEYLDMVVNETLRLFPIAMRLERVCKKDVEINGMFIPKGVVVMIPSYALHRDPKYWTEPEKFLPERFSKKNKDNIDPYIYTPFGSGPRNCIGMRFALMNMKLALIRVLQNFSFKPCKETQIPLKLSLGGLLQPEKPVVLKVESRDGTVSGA
Cytochrome P450 2C19 (Homo sapiens), sequence (P33261 whole entry, looked up): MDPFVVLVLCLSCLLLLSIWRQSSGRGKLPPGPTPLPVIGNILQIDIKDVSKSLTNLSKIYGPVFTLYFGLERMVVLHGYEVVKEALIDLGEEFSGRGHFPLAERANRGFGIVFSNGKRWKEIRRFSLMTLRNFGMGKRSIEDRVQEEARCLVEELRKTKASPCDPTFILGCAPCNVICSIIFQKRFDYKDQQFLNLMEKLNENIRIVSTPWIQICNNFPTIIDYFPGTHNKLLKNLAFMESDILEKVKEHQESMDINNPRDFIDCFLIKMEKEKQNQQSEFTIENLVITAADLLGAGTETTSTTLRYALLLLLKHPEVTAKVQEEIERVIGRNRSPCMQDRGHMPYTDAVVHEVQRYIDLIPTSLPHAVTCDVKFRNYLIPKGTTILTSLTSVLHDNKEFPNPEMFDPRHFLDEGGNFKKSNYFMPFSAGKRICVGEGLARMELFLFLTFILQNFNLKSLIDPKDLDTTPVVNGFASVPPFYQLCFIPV
Voltage-gated inwardly rectifying potassium channel KCNH2 (Homo sapiens), sequence (Q12809 whole entry, looked up): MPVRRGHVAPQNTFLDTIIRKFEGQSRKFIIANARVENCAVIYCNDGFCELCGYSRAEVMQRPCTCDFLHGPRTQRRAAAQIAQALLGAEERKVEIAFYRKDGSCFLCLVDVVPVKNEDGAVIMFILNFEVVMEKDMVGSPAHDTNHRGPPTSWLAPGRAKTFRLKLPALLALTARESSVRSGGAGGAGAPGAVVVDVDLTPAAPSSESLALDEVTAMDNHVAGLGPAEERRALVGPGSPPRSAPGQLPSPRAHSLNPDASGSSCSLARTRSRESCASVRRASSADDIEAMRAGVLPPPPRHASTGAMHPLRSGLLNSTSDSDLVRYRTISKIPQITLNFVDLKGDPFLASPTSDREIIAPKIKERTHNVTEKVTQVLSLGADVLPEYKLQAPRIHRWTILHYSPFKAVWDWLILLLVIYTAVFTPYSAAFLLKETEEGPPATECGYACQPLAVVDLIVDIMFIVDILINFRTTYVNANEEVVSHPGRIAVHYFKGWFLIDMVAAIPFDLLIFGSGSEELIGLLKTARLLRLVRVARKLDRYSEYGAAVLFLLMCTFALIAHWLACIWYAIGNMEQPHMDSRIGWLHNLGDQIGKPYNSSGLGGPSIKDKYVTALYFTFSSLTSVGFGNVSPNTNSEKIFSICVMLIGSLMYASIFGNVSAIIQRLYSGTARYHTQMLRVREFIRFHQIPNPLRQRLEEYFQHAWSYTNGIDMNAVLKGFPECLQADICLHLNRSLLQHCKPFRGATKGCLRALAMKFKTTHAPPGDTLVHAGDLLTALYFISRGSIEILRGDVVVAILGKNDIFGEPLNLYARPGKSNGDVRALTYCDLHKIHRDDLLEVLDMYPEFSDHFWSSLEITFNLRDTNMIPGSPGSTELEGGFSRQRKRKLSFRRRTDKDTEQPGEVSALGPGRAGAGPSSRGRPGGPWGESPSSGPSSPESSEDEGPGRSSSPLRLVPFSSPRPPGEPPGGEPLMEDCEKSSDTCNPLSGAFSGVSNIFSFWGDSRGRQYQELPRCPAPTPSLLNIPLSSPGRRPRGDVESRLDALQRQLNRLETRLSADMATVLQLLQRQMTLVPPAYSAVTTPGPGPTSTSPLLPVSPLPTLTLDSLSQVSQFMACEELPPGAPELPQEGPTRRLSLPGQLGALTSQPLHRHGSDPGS
Cytochrome P450 1A2 (Homo sapiens), sequence (P05177 whole entry, looked up): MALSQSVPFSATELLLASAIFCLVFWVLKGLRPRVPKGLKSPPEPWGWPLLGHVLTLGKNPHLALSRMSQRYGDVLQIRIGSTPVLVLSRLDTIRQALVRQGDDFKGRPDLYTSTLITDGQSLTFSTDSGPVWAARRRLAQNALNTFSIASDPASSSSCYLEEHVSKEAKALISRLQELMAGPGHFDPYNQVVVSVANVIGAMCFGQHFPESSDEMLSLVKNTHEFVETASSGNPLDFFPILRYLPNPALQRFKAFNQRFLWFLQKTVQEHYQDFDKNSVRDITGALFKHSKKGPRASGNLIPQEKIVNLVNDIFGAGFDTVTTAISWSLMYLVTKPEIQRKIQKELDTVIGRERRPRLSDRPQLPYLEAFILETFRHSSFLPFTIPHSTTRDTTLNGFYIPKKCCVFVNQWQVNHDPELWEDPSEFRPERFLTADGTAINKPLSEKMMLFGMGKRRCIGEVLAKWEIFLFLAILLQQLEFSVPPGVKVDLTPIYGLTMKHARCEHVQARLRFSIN
Acetylcholinesterase (Homo sapiens), sequence (P22303 whole entry, looked up): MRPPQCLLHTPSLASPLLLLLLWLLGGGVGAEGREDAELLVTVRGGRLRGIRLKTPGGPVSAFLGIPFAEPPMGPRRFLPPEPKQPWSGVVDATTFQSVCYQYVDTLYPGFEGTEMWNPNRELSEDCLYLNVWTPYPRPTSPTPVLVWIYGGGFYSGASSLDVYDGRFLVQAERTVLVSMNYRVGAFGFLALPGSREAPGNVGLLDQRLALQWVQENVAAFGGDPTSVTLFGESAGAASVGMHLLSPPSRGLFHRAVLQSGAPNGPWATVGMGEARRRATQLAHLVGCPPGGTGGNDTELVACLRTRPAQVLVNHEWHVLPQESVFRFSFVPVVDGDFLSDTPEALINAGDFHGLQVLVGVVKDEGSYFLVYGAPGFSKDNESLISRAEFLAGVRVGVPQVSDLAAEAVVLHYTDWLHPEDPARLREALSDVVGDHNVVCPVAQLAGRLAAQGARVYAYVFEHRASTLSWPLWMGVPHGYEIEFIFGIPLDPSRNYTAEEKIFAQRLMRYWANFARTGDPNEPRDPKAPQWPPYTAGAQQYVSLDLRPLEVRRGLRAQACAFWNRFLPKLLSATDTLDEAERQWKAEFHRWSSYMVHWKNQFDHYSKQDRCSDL
Cytochrome P450 2C9 (Homo sapiens), sequence (P11712 whole entry, looked up): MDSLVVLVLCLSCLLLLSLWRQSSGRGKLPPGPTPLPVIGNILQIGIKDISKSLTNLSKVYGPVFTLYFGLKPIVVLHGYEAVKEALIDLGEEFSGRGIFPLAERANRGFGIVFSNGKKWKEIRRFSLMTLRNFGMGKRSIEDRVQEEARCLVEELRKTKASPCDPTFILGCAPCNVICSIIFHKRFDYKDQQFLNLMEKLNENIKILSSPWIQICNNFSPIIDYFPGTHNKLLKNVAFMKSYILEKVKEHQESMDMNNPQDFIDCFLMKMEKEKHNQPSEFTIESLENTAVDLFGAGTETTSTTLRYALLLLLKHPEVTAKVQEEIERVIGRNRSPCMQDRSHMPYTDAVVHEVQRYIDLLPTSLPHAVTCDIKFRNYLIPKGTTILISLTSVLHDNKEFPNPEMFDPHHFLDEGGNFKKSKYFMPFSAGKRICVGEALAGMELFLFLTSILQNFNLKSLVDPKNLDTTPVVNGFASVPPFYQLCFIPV
Cytochrome P450 2D6 (Homo sapiens), sequence (P10635 whole entry, looked up): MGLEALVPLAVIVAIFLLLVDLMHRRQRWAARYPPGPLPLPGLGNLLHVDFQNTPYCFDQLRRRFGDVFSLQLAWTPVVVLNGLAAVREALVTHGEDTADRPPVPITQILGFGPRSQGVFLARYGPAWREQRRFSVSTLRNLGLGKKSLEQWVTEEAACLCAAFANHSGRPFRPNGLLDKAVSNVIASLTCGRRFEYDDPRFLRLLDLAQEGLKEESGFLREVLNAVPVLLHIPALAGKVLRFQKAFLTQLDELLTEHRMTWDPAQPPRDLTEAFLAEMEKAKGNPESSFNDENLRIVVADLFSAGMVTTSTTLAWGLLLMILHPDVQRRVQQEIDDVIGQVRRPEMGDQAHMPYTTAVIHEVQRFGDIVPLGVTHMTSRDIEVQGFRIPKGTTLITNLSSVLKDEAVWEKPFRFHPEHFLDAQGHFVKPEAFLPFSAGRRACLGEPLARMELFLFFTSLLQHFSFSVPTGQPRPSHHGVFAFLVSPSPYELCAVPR

BrCC1CO1 (stereo unspecified)
inactive: Potency [1] | Potency [2] | Potency [3] | Potency [4] | Potency [5] | Potency [6] | Potency [7] | Potency [8]

O=C(NC(O)C(Cl)(Cl)Cl)NC(O)C(Cl)(Cl)Cl (stereo unspecified)
inactive: Potency [1] | Potency [2] | Potency [3] | Potency [4] | Potency [5] | Potency [6] | Potency [7] | Potency [8]

CCCC[N+](=O)[O-]
inactive: Potency [1] | Potency [2] | Potency [3] | Potency [9] | Potency [10] | Potency [5] | Potency [6] | Potency [7] | Potency [8]

CCCCS(=O)(=O)Cl
inactive: Potency [1] | Potency [2] | Potency [3] | Potency [4] | Potency [5] | Potency [6] | Potency [7] | Potency [8]

O=C(Cl)/C=C/C(=O)Cl
inactive: Potency [1] | Potency [2] | Potency [3] | Potency [9] | Potency [10] | Potency [6] | Potency [7] | Potency [8]

COC(=O)c1ccc(CBr)cc1
inactive: Potency [1] | Potency [2] | Potency [3] | Potency [4] | Potency [7]
active: Potency [6] 36 µM

ClCOCCl
inactive: Potency [1] | Potency [2] | Potency [3] | Potency [9] | Potency [10] | Potency [5] | Potency [7] | Potency [8]

C=CCc1cc(OC)c2c(c1)OCO2
active: Potency [9] 23.5 µM | Potency [5] 37.2 µM | Potency [6] 1.87 µM | Potency [8] 4.69 µM
inactive: Potency [1] | Potency [2] | Potency [3] | Potency [7]

N[C@@H]1C[C@H]1c1ccccc1
inactive: outcome [1] | outcome [2] | outcome [3] | Potency [7]
active: Potency [9] 27.5 µM | Potency [5] 19.5 µM

COC[C@@H](NC(C)=O)C(=O)NCc1ccccc1
inactive: Potency [1] | Potency [2] | Potency [3] | Potency [10] | Potency [5] | Potency [8]

CN(C)C(=O)Oc1cc(OC(=O)N(C)C)cc(C(O)CNC(C)(C)C)c1 (stereo unspecified)
inactive: Potency [1] | Potency [2] | Potency [3] | Potency [10] | Potency [5] | Potency [6] | Potency [7] | Potency [8]

CCC(C)C(C)(COC(N)=O)COC(N)=O (stereo unspecified)
inactive: Potency [1] | Potency [2] | Potency [3] | Potency [9] | Potency [5] | Potency [6] | Potency [7] | Potency [8]

CC(=O)OCC1=C(C(=O)O)N2C(=O)[C@@H](N)[C@H]2SC1
inactive: activity, negative = inhibition [1] 1.78% [at 23.6 µM] | activity change, negative = inhibition [2] -2.73% [at 23.6 µM] | activity change, negative = inhibition [3] -12.7% [at 23.8 µM] | activity change, negative = inhibition [4] -11.4% [at 23.6 µM] | activity change, negative = inhibition [7] 0.177% [at 15.8 µM] | activity change, negative = inhibition [8] -8.01% [at 23.6 µM]
active: Potency [6] 12 µM

NNCc1ccccc1
active: Potency [10] 36.2 µM | Potency [5] 45.6 µM | Potency [6] 12.9 µM | Potency [8] 32.3 µM
inactive: Potency [1] | Potency [2] | Potency [3]

COP(=O)(O)OC
inactive: Potency [1] | Potency [2] | Potency [3] | Potency [4] | Potency [5] | Potency [7] | Potency [8]
active: Potency [6] 32.8 µM

ClCCCCCCCl
inactive: Potency [1] | Potency [2] | Potency [3] | Potency [5] | Potency [7] | Potency [8]
active: Potency [10] 39.9 µM | Potency [6] 35.6 µM

CNC(=O)Oc1ccccc1C(C)C
active: Potency [1] 3.56 µM | Potency [2] 7.96 µM | Potency [3] 4.48 µM | Potency [10] 39.9 µM | Potency [6] 35.6 µM
inactive: Potency [9] | Potency [7] | Potency [8]

Cc1ccc(Cl)c(O)c1
inactive: Potency [1] | Potency [2] | Potency [3] | Potency [4] | Potency [5] | Potency [6] | Potency [7] | Potency [8]

NCCOS(=O)(=O)O
inactive: Potency [1] | Potency [2] | Potency [3] | Potency [4] | Potency [5] | Potency [6] | Potency [7] | Potency [8]

C=CC1(C)OC(=O)N(c2cc(Cl)cc(Cl)c2)C1=O (stereo unspecified)
active: Potency [10] 7.92 µM and 12.6 µM | Potency [6] 5.61 µM and 6.33 µM
inactive: Potency [1] | Potency [2] | Potency [3] | Potency [9] | Potency [5]

c1cncc([C@@H]2CCCCN2)c1
inactive: Potency [1] | Potency [2] | Potency [3] | Potency [4] | Potency [7]

CN(CCO)CCO
inactive: Potency [1] | Potency [2] | Potency [3] | Potency [10] | Potency [5] | Potency [7] | Potency [8]

CCSC(=O)Cl
inactive: Potency [1] | Potency [2] | Potency [3] | Potency [10] | Potency [5] | Potency [6] | Potency [7] | Potency [8]

CC(Cl)(Cl)Cl
inactive: Potency [1] | Potency [2] | Potency [3] | Potency [9] | Potency [10] | Potency [5] | Potency [6] | Potency [7] | Potency [8]

CC(C)(C)NC[C@H](O)c1ccc(O)cc1Cl
inactive: Potency [1] | Potency [2] | Potency [3] | Potency [10] | Potency [5] | Potency [6] | Potency [7] | Potency [8]
active: Potency [9] 30.9 µM

O=C1CCCCC1Cl (stereo unspecified)
inactive: Potency [1] | Potency [2] | Potency [3] | Potency [9] | Potency [5] | Potency [7] | Potency [8]
active: Potency [10] 40.4 µM | Potency [6] 36 µM

O=C1CC(=O)NC(=O)N1
inactive: Potency [1] | Potency [2] | Potency [3] | Potency [4] | Potency [5] | Potency [6] | Potency [7] | Potency [8]

O=C(Cl)CCl
active: Potency [9] 71.4 µM
inactive: Potency [1] | Potency [2] | Potency [3] | Potency [5] | Potency [7] | Potency [8]

O=c1[nH]c2ccccc2n1C1CCNCC1
inactive: Potency [1] | Potency [2] | Potency [3] | Potency [4] | Potency [7] | Potency [8]

CC1=C2[C@H]3OC(=O)[C@@H](C)[C@@H]3CC[C@@]2(C)C=CC1=O
inactive: Potency [1] | Potency [2] | Potency [3] | Potency [4] | Potency [6] | Potency [7]
